Out of some 300,000 compounds screened, about 1,700 (0.57%) were called active. Not shown: some 2% with an inconclusive outcome.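 Rule for the calls: active = growth inhibition above about 58% in most replicates (limit read from the data, passing the limit was not always enough); inconclusive = exactly half the replicates above a set limit; inactive = most replicates below a set limit.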 This excerpt belongs to a sample that is enriched for actives.

A short description of this assay: Candida growth reduction under fluconazole – CaCi-2 strain, Alamar Blue fluorescence, primary screen (AID 1979).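 Note: all wells also contain fluconazole at 8 µg/ml as a sub-toxic cotreatment; 0% = median of DMSO wells and 100% = median of geldanamycin control wells.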 The following applies: C. albicans CaCi-2 (fluconazole-resistant clinical isolate) + fluconazole, 48 h, hits give high values, concentration not given here. (In general: Resazurin is reduced to fluorescent resorufin, in cell work by metabolically active cells.)
On to `Cc1ccc(NC(=O)COc2coc(CN3CCc4ccccc4C3)cc2=O)cc1Cl`, for which the growth inhibition is -1.39% (inactive).

For the compound `Cc1cccnc1NC(=O)c1cccc(S(=O)(=O)N2CCN(c3ccc(F)cc3)CC2)c1`, the growth inhibition is -15.4% (inactive). To `CCOc1ccc(S(=O)(=O)NCCC(=O)NCC(C)(C)N2CCOCC2)cc1` belongs -1.97% (inactive); to `N#Cc1cccc(OC(=O)c2ccc3c(=O)n4c(nc3c2)CCC4)c1`, 6.7% (inactive). Take `Cc1c(CCO)sc[n+]1CC(=O)OC12CC3CC(CC(C3)C1)C2`: the growth inhibition was -19.8% (inactive). To `COc1cc(/C=N/NC(=O)c2cc(-c3ccccc3C)nc3ccccc23)cc(OC)c1O` belongs 32.7% (inactive). Turning to `COc1ccc(C2=NN(c3nc4ccccc4s3)C(=O)C2)cc1`, the growth inhibition is 94.5% (active). For `Cc1ccc(C(=O)Nc2c(C#N)c(C)c(C)n2Cc2ccccc2)cc1` the value was -7.7% (inactive). As for `CCC1(c2ccccc2)NC(=O)N(CC(=O)Nc2ccccc2C(=O)NC2CCCC2)C1=O` (stereo not given), the growth inhibition is 2.41% (inactive). Turning to `Nc1nonc1-n1nnc(C(=O)N/N=C/c2cc(Br)ccc2O)c1CSC1=NCCS1`, the growth inhibition was 90.5% (active). To `COc1ccc(C)cc1Nc1nc(-c2c(C)[nH]c3ccccc23)cs1` belongs 0.619% (inactive); to `C=CCn1c(CC(=O)Nc2cccc(OC)c2)nnc1SCC(=O)NC1CCCCC1`, 4.51% (inactive). Take `CCOC(=O)c1[nH]ncc1CN1CCCC(C(=O)c2ccc(OC)cc2C)C1` (stereo not given): the growth inhibition is -8.68% (inactive).

For `CCOc1ccc(NC(=O)c2ccc(NC(=O)CN3C(=O)C(=O)N(CC(C)C)C3=O)cc2)cc1`, the growth inhibition is -2.68% (inactive). As to `Cn1c(N2CCOCC2)c(C=O)c2ccccc21`, the growth inhibition was -1.88% (inactive). Take `N[C@@H](Cc1ccccc1)C(=O)N1CCC(C(=O)NCC(=O)Nc2ccc(F)cc2)CC1`: the growth inhibition was -10.4% (inactive). To `CCN1C(=O)[C@H]2[C@@H](c3ccc(-c4ccc(OC)cc4)cc3)N[C@@](Cc3ccccc3)(C(=O)OC)[C@H]2C1=O` belongs 3.17% (inactive); to `Cn1c(NN)nc2sc3c(c2c1=O)CCC3`, 87.2% (active); to `Cc1ccc(-n2nc3ccc(NC(=O)/C=C/c4ccco4)cc3n2)cc1C`, 20% (inactive). Regarding `O=C1c2ccccc2NC(c2ccc(-c3cccc(Cl)c3)o2)N1O` (stereo not given), the growth inhibition was 96.8% (active). To `O=C(NCCC1CCCCN1S(=O)(=O)c1cccs1)C(=O)Nc1ccc(F)cc1F` (stereo not given) belongs 7.39% (inactive); to `CC(C)C(=O)N1CC(=O)Nc2ccc(F)cc2C1c1ccc(F)cc1` (stereo not given), -3.91% (inactive). Regarding `O=C(c1ccc(Cl)s1)N(Cc1nnc(-c2ccccc2Cl)o1)C1CC1`, the growth inhibition was -12.7% (inactive).

In the case of `Cc1cc(C(=O)NNC(=S)NC(C)c2ccccc2)cs1` (stereo not given), the growth inhibition is 12.8% (inactive). In the case of `CC(OC(=O)CCC(=O)c1ccccc1)C(=O)Nc1ccc(F)cc1` (stereo not given), the growth inhibition is -2.1% (inactive). With `Cc1cccc(COc2ccccc2/C=N/Nc2ccc([N+](=O)[O-])cc2)c1`, the growth inhibition is 91.8% (active). `Cc1cccc(-n2nc3c(c2NC(=O)c2cc4ccccc4o2)CS(=O)(=O)C3)c1`: the growth inhibition was 7.71% (inactive). With `CCOC(=O)C1=C(c2ccccc2)NC(=O)NC1c1cc(OC)c(OC)cc1OC` (stereo not given), the growth inhibition is 111% (active). To `CCN1C(=O)[C@H]2[C@@H](c3ccc(C)cc3)N3C(=O)N(c4cccc(Br)c4)C(=O)[C@@]3(CC)[C@H]2C1=O` belongs -1.61% (inactive); to `COc1ccc(N(C(=O)c2ccc(C)cc2)S(=O)(=O)c2cccs2)cc1`, 4.35% (inactive); to `CCCCN(C(=O)CSCC(=O)Nc1ccc(OC)cc1)c1c(N)n(CCC)c(=O)[nH]c1=O`, -2.57% (inactive). With `Cc1ccc(S(=O)(=O)NC(C)C(=O)NCc2ccc(Cl)cc2)cc1` (stereo not given), the growth inhibition was -3.28% (inactive). To `Cc1ccc(NNC(=O)c2cccs2)cc1Cl` belongs 94.7% (active). To `COC(=O)N/N=C/c1c[n+]([O-])c2ccccc2[n+]1[O-]` belongs 12.4% (inactive); to `CSc1ccccc1NC(=O)C(C)N1C(=O)c2ccccc2S1(=O)=O` (stereo not given), 2.61% (inactive).

Consider `Oc1c(Cl)cc(Cl)c(Cl)c1Cc1c(O)c(Cl)cc(Cl)c1Cl`, for which the growth inhibition was 110% (active). For the compound `Cc1nc2ccccn2c(=O)c1NC(=O)c1cccs1`, the growth inhibition is 0.647% (inactive).

`O=c1[nH]c(/C=C/c2cccc(Br)c2)nc2ccccc12`: the growth inhibition was 3.62% (inactive). Consider `COC(=O)c1cc(-c2cccs2)nc2ccccc12`, for which the growth inhibition is -7.15% (inactive). Consider `COc1cc(/C=C(\C#N)c2nc3c(s2)CC(C)CC3)ccc1O` (stereo not given), for which the growth inhibition was 43.5% (inactive). On to `COc1ccc(OC)c(NC(=O)CSc2nc(-c3ccccc3)cc(=O)[nH]2)c1`, for which the growth inhibition was 55% (inactive).

On to `Cc1ccc(OCCC(=O)OCC(=O)N2c3ccccc3NC(=O)C2(C)C)cc1`, for which the growth inhibition is -5.48% (inactive). For `Cc1ccc(NC(=O)c2cnc(SCC(=O)NCC3CCCO3)n(C)c2=O)cc1` (stereo not given), the growth inhibition was -0.731% (inactive). With `OC(COCCC12CC3CC(CC(C3)C1)C2)CN1CCCCC1` (stereo not given), the growth inhibition was 8.32% (inactive). With `CCOC(=O)N1CCN(C(=O)c2ccc(S(=O)(=O)Nc3cccc(C(F)(F)F)c3)cc2)CC1`, the growth inhibition is -2.84% (inactive). For `Cc1ccc(NN=C2C(=O)OC(C)(C)OC2=O)c(C)c1`, the growth inhibition was -5.58% (inactive). For `CC(=O)c1cnc(SCCN2C(=O)c3ccccc3C2=O)nc1C`, the growth inhibition is -3.43% (inactive). For `Cc1ccc(NNC(=O)c2c(F)cccc2Cl)cc1Cl`, the growth inhibition is 3.83% (inactive).

Take `CSc1nsc(SCC(=O)Nc2cc(C(=O)O)ccc2C)n1`: the growth inhibition is 17.7% (inactive). For `COc1ccccc1NC(=O)COC(=O)c1ccccc1SCC(=O)N1CCCC1` the value was 4.29% (inactive); for `COc1ccc(C(=O)NNC(=S)NC(=O)c2ccccc2[N+](=O)[O-])cc1`, 5.98% (inactive). Regarding `CCCn1c(C)cc(/C=C(\C#N)C(=O)OCC(=O)N(C)c2c(N)n(Cc3ccccc3)c(=O)[nH]c2=O)c1C`, the growth inhibition was -1.38% (inactive). `Oc1ccccc1CN1CCN(C(c2ccccc2)c2ccccc2)CC1`: the growth inhibition was -4.19% (inactive). As to `COc1cnn(-c2ccc([N+](=O)[O-])cc2)c(=O)c1Cl`, the growth inhibition is -11.1% (inactive). To `CC12CCC(C(=O)N(NC(=O)c3ccccc3O)C1=O)C2(C)C` (stereo not given) belongs 107% (active); to `O=C(OCCN1C(=O)c2ccccc2C1=O)Oc1ccccc1`, 4.11% (inactive); to `CC(NS(=O)(=O)c1ccc(Br)cc1)C(=O)NCC1CCCO1` (stereo not given), -9.65% (inactive).

As for `Cc1cccc(C(=O)N2CCc3c([nH]c4ccccc34)C2CC(C)C)n1` (stereo not given), the growth inhibition is 12.9% (inactive). With `CCc1ccccc1NC(=O)c1cc(-c2ccc3c(c2)OCO3)on1`, the growth inhibition was -0.103% (inactive). Regarding `COc1ccc(/C=N/NC(=O)c2cc(-c3cccc(C)c3)nc3ccccc23)cc1O`, the growth inhibition is 34.6% (inactive).

Turning to `S=c1[nH]nc(-c2cccs2)n1/N=C/c1cccs1`, the growth inhibition was 78.7% (active). For the compound `CC(=O)O[C@H]1CC[C@@]2(C)[C@@H](CC[C@@H]3[C@@H]2CC[C@]2(C)[C@@H](C(C)(C)O)C[C@@H]32)C1`, the growth inhibition was 1.13% (inactive). On to `CCOc1ccc(CCNC(=O)COC(=O)CCS(=O)(=O)c2ccc(C)cc2)cc1OCC`, for which the growth inhibition is -6.92% (inactive).

In the case of `CC1CCCN(S(=O)(=O)c2ccc(C(=O)Nc3nnc(-c4ccncc4)o3)cc2)C1` (stereo not given), the growth inhibition was 18.1% (inactive). Turning to `CCOc1cc(N2CCOCC2)c(OCC)cc1NC(=O)COc1cccc(Cl)c1`, the growth inhibition was 18.5% (inactive). As for `Cc1ccc(S(=O)(=O)N2CCN(C(=O)Cc3sc(C)nc3-c3ccc(F)cc3)CC2)c(C)c1`, the growth inhibition is -1.25% (inactive).

As for `O=C(Nc1ccc(Br)cn1)c1ccc([N+](=O)[O-])o1`, the growth inhibition was 18.1% (inactive). On to `CCOc1ccc(-c2cc(C(=O)N/N=C/c3ccc(O)cc3)c3ccccc3n2)cc1`, for which the growth inhibition is 10.7% (inactive). For `C/C(=N\NC(=O)CC(C)C)c1c(C(F)(F)F)[nH]n(-c2nc3ccccc3s2)c1=O`, the growth inhibition was 8.15% (inactive). To `Cc1c(CCOC(=O)c2cc([N+](=O)[O-])ccc2Cl)sc[n+]1CCCCS(=O)(=O)[O-]` belongs -13.2% (inactive). Regarding `NC(N)=N/N=C/c1ccc(OCc2ccc(Cl)cc2Cl)cc1`, the growth inhibition was 123% (active).

For `O=C(NCCN1CCOCC1)c1cc(-c2cccs2)nc2ccccc12`, the growth inhibition is -3.11% (inactive). To `O=C(NCCN1CCOCC1)Nc1cccc(Cl)c1` belongs 10.7% (inactive). `O=C(COC(=O)c1cccs1)Nc1ccccc1Cl`: the growth inhibition is 7.55% (inactive). For `CSCc1nnc(NC(=O)c2ccc(S(=O)(=O)N3CCCCC3C)cc2)o1` (stereo not given), the growth inhibition is 8.82% (inactive). For `COc1ccc(C(=O)NCCCN2CCOCC2)cc1Br` the value was -0.331% (inactive); for `C[C@@H]1C[C@@H]2O[C@H]2/C=C\C=C\C(=O)Cc2c(Cl)c(O)cc(O)c2C(=O)O1`, 84.1% (active). Take `CC(C)NC(=S)N1CCN(C(c2ccccc2)c2ccccc2)CC1`: the growth inhibition is 11.5% (inactive). For `COc1cccc(C(=O)NNC(=O)/C=C/c2ccccc2)c1` the value was -14.4% (inactive); for `CN(/C(=N/S(=O)(=O)c1cccs1)c1ccccc1)c1ccc(O)cc1`, 117% (active); for `C=CCOc1ccc(/C=C/C(=O)OC(C)C(=O)Nc2ccc(NC(C)=O)cc2)cc1` (stereo not given), -2.89% (inactive). In the case of `O=C(/C=C/c1ccco1)Nc1cccc(-c2nc3ccccc3[nH]2)c1`, the growth inhibition was 91.5% (active). Take `CC[n+]1cc(C)ccc1/C=C/c1ccc(N(C)C)cc1`: the growth inhibition is 79.2% (active). Turning to `O=C(CCCCO)c1ccc(O)c(Cl)c1`, the growth inhibition was -0.4% (inactive). In the case of `CC1CC2=C(CC1/C=N/NC(N)=S)C(C)(C)CCC2` (stereo not given), the growth inhibition was 26.2% (inactive). In the case of `Cc1ccc(NC(=O)c2sc3nc(N)c(C#N)cc3c2N)cc1`, the growth inhibition is 88.6% (active).

`O=C(NNC(=S)NCc1ccco1)C(c1ccccc1)c1ccccc1`: the growth inhibition was 15.6% (inactive). To `Cc1cc(C)nc(N/N=C/c2ccc([N+](=O)[O-])o2)n1` belongs 11.2% (inactive); to `Cc1c(CCOC(=O)CC23CC4CC(CC(C)(C4)C2)C3)sc[n+]1Cc1ccc([N+](=O)[O-])cc1`, 93% (active). For `CC1CCC(NC(=O)CNC(=O)c2ccc3ccccc3c2)CC1` (stereo not given) the value was 4.42% (inactive).

Values taken from PubChem BioAssay AID1979 (Broad Institute, 2009).
